The subject of test [1] is Zika virus NS2B-NS3 protease (unlinked complex). Description: Primary screen GU Rhodamine qHTS for Zika virus inhibitors: Unlinked NS2B-NS3 protease assay (AID 1347159). Further: on the % scale 0 is the no-effect control and ±100 the full control effect; nearly all actives have a fitted effect of over 60% in size. An outline of the steps:
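In dose–response format, inhibition of unlinked protease (25 nM) was measured with 1.5 microM bis-peptide Rhodamine110 substrate. Aprotinin served as the intraplate control.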
A general note: In qHTS, concentration-response curves come from the screen itself.

Test [2] has as its system Zika virus NS2B-NS3 protease (linked construct). Kind of test: Primary screen NINDS Rhodamine qHTS for Zika virus inhibitors (AID 1347160). Further: nearly all actives have a fitted effect of over 55% in size. An outline of the steps: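 Each compound, titrated, sat 15 min with 25 nM linked protease before 1.5 microM Rhodamine110 substrate went in. Fluorescence gain over the next 15 min, in pH 8.0 Tris with Tween 20, gave Hill-fitted curves.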

Test [3] concerns the target Glutathione peroxidase 1 (Homo sapiens) (UniProt P07203). Kind of test: Primary qHTS Assay for Inhibitors of Recombinant Selenoprotein Glutathione Peroxidase 1 (GPX1) (AID 1845191). Further: nearly all actives have a fitted effect of over 65% in size. An outline of the steps:
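NADPH consumption tracked by fluorescence at 340/450 nm between t=0 and t=15 min, room temperature. Final mix: 10 nM GPX1, 100 nM glutathione reductase, 1 mM GSH, 0.5 mM NADPH, 0.5 mM cumene hydroperoxide, 0.01% BSA; 30 min compound–enzyme preincubation.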

Test [4] deals with Phospholipid hydroperoxide glutathione peroxidase GPX4 (Homo sapiens) (UniProt P36969). Kind of test: Primary qHTS Assay for Inhibitors of Recombinant Selenoprotein Glutathione Peroxidase 4 (GPX4) (AID 1845192). Further: on the % scale 0 is the no-effect control and ±100 the full control effect; nearly all actives have a fitted effect of over 65% in size. An outline of the steps: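 NADPH consumption followed by fluorescence at 340/450 nm, t=0 and after 15 min at room temperature. Reaction started with cumene hydroperoxide (0.5 mM final) after 30 min compound–GPX4 preincubation; final 200 nM GPX4, 100 nM GR, 1 mM GSH, 0.5 mM NADPH.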

Test [5] can be described thus: Primary fluorescence-based thiol-reactive (MSTI) qHTS assay for identification of artifact compounds. (AID 1845221).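 Further: thiol-reactive compounds lower the probe fluorescence signal; nearly all actives have a fitted effect of over 65% in size.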 Put shortly: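 MSTI probe at 4 uM final in 2% DMSO/PBS pH 7.4; compounds, 1 h at room temperature in dark. Fluorescence Ex/Em 525/598 nm, normalised to Acetyl-MSTI and MSTI, fitted to 4-parameter Hill.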
Test [6] has as its system Nanoluciferase (engineered Oplophorus gracilirostris luciferase). Kind of test: Primary Nanoluciferase (NLuc) qHTS assay for identification of artifact compounds. (AID 1845222).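 Further: 0% = DMSO and -100% = no enzyme.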 An outline of the steps: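 Compounds are pinned into diluted (1:55) conditioned medium of NLuc-expressing S16 cells and held 15 min at room temperature protected from light. Nano-Glo substrate follows, and luminescence is read 5 min later.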

For test [7], the system named is OV90. Description: Primary qHTS to identify gynecologic anti-cancer compounds using libraries of approved drugs and bioactive compounds (AID 1345084). Further: nearly all actives have a fitted effect of over 55% in size. Further: potency means the concentration at half of the fitted maximal effect. Particulars: Gynecologic cancer cell panel viability, ATPlite luminescence, 48 h; series mostly up to 57.5 µM. An outline of the steps: (§1)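 Cells, 1,000 per well, plated 16 h, then exposed 48 h at 37 C to compounds. Viability by ATPlite luminescence after 15 min at room temperature.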

The subject of test [8] is PA-1. The description is as above. The following applies: Gynecologic cancer cell panel viability, ATPlite luminescence, 48 h; series mostly up to 57.5 µM. An outline of the steps: as §1
(In ATP-based viability assays light output follows the ATP content of the culture.)

Test [9] concerns the target Calcium and integrin-binding protein 1 (Homo sapiens) (UniProt Q99828). Description: Primary qHTS for Identification of Calcium Integrin Binding Protein 1 (CIB1) Competitor (AID 1508620).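 Further: GST tagged CIB1 binding a fluorescein labelled alphaIIb integrin peptide tracer; top concentration of the series differs between compounds; on the % scale 0 is the no-effect control and ±100 the full control effect.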 Put shortly:
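CIB1-GST (1 uM final) and compound incubated 15 min at room temperature before adding FITC-alphaIIb peptide tracer (100 nM final). Competition for binding read by fluorescence polarization (ex 480, em 540) after another 15 min at room temperature.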

Test [10] concerns CRL-7250. Description: Cytotoxic Profiling of Annotated Libraries Using Quantitative High-Throughput Screening (AID 1296008). Further: nearly all actives have a fitted effect of over 60% in size. Further: potency means the concentration at half of the fitted maximal effect. On max response: on the % scale 0 is the no-effect control and ±100 the full control effect. Particulars: Five cell lines viability, CellTiter-Glo ATP luminescence, 48-72 h; max response: stronger effect = lower value. Put shortly: (§2)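 Cytotoxicity was measured as CellTiter-Glo ATP luminescence, read after 10 min at room temperature. Compound treatment of the cells lasted 48 or 72 hr at 37 degrees Celsius in a qHTS format.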

Test [11] relates to NIH3T3. The test is described as above. Particulars: Five cell lines viability, CellTiter-Glo ATP luminescence, 48-72 h; max response: stronger effect = lower value. An outline of the steps: as §2
The subject of test [12] is C33A. Kind of test: Primary qHTS to identify gynecologic anti-cancer compounds using libraries of approved drugs and bioactive compounds (AID 1345084). Further: nearly all actives have a fitted effect of over 55% in size. Further: potency means the concentration at half of the fitted maximal effect. Particulars: Gynecologic cancer cell panel viability, ATPlite luminescence, 48 h; series mostly up to 57.5 µM. Put shortly:
as §1

The subject of test [13] is CAOV3. Described as above. The following applies: Gynecologic cancer cell panel viability, ATPlite luminescence, 48 h; series mostly up to 57.5 µM. Put shortly: as §1
Test [14] deals with CASKI. The test is described as above. Particulars: Gynecologic cancer cell panel viability, ATPlite luminescence, 48 h; series mostly up to 57.5 µM. Put shortly:
as §1

Test [15] deals with Es-2. The test is described as above. The following applies: Gynecologic cancer cell panel viability, ATPlite luminescence, 48 h; series mostly up to 57.5 µM. Put shortly: as §1
The test system of test [16] is Tov-21-G. The test is described as above. The following applies: Gynecologic cancer cell panel viability, ATPlite luminescence, 48 h; series mostly up to 57.5 µM. An outline of the steps:
as §1

Test [17] relates to Tov112D. The description is as above. The following applies: Gynecologic cancer cell panel viability, ATPlite luminescence, 48 h; series mostly up to 57.5 µM. An outline of the steps:
as §1

Test [18] concerns the target Luciferin 4-monooxygenase (Photinus pyralis) (UniProt P08659). Kind of test: Primary firefly luciferase (FLuc) qHTS assay for identification of artifact compounds. (AID 1845220). Further: nearly all actives have a fitted effect of over 60% in size. The following applies: outcome: dose series up to 54.1 µM unless noted. Put shortly:
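Cell-free, 1536-well qHTS. Buffer pH 7.6 with 0.01% Tween-20 and 0.05% BSA; 10 uM D-luciferin, 10 uM ATP; 10 nM P. pyralis luciferase; luminescence after 5 min.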

For test [19], the system named is Hek293T. Description: Primary qHTS to identify gynecologic anti-cancer compounds using libraries of approved drugs and bioactive compounds (AID 1345084). Further: nearly all actives have a fitted effect of over 55% in size. Further: potency means the concentration at half of the fitted maximal effect. Particulars: Gynecologic cancer cell panel viability, ATPlite luminescence, 48 h, control line for the selectivity index; series mostly up to 57.5 µM. Put shortly:
as §1

Test [20] relates to JEG-3. The test is described as above. The following applies: Gynecologic cancer cell panel viability, ATPlite luminescence, 48 h; series mostly up to 57.5 µM. An outline of the steps:
as §1

Unmarked numbers belong to inactive results. Inconclusive results are not listed. Activity calls are given as the source filed them. The call rests on the fitted dose curve; in most records, active means well fitted curve in the direction sought with a large enough effect; inconclusive means small, poorly fitted or top-dose-only effect, or another doubt; inactive means no such curve, though single readings can be large; an effect the other way counts as inactive or inconclusive.

Calcium and integrin-binding protein 1 (Homo sapiens), sequence (Q99828 whole entry, looked up): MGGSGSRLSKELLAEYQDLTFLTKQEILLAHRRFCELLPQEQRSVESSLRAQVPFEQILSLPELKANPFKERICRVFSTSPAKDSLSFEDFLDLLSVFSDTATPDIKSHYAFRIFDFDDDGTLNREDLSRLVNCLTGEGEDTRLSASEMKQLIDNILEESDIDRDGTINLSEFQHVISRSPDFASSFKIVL
Glutathione peroxidase 1 (Homo sapiens), sequence (P07203 whole entry, looked up): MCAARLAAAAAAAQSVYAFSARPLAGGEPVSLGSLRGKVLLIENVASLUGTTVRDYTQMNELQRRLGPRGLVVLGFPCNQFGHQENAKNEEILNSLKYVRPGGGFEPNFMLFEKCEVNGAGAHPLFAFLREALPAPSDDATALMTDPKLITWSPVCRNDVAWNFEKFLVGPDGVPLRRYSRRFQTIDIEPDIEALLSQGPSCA
Phospholipid hydroperoxide glutathione peroxidase GPX4 (Homo sapiens), sequence (P36969 whole entry, looked up): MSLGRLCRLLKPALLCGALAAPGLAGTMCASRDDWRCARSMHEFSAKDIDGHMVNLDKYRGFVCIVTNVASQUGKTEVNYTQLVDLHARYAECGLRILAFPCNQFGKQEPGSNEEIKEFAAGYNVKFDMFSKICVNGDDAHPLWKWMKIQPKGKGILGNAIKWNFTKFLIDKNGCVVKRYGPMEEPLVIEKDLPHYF

For the compound `O=C1Nc2ccc3ncsc3c2/C1=C/c1cnc[nH]1`, the Potency result in [1], in test [2], in test [3], in test [4], in test [5] and in test [6] was “inactive” in each case. Moreover, the Potency entry in test [7] was “inactive”. Further, the Potency in test [8] was 7940 nM (active).
For `CCOP(=O)(OCC)Oc1ccc2c(C)cc(=O)oc2c1`, the Potency result in [2], in test [9], in test [3], in test [5], in test [6] and in test [12] was “inactive” in each case. The Potency entry in [13], in [14], in test [15], in test [7], in [8] and in [16] was “inactive” in each case. For the same compound, the Potency entry in test [17] was “inactive”. Moreover, the max response in test [10] is -4.98%; in test [11], -21.6%.
Take `Cc1ccccc1C1=CCN(C)CC1`: the Potency result in [1], in test [2], in [9], in test [3], in [4] and in test [5] was “inactive” throughout. In addition, the Potency entry in test [6], in [13], in test [14], in test [15], in [19] and in [20] was “inactive” in each case. Besides, the Potency result in test [7], in test [8], in [16] and in test [17] was “inactive” in each case. Besides, the outcome in test [18] was inactive.
`C[C@H](Nc1ncnc2nc[nH]c12)c1nc2ccc(F)cc2c(=O)n1-c1ccccc1`: the Potency entry in test [1], in test [2], in [9], in [3], in [4] and in [5] was “inactive” throughout. The Potency result in test [6], in test [12], in [13], in test [14], in [15] and in [20] was “inactive” throughout. Also, the Potency result in test [7], in test [8], in test [16] and in test [17] was “inactive” throughout. Also, in test [10], the max response is -36.2%. Moreover, in [11], the Potency is 13000 nM (active).
Regarding `CCC1CC2CN3CCc4c([nH]c5ccccc45)C(C(=O)OC)(C2)C13` (stereo not given), the Potency entry in test [1], in [2], in [9], in [3], in test [4] and in [6] was “inactive” each time. The Potency entry in [12], in test [13], in [14], in test [15], in test [19] and in test [20] was “inactive” in each case. Moreover, the Potency entry in test [7], in test [8], in test [16] and in [17] was “inactive” each time. Moreover, the call in test [18] was inactive. For the same compound, the results for the max response in test [10] and in [11] were 3.09% and -4.92%, respectively.
With `CO[C@H]1C[C@H](O[C@H]2CC[C@]3(CO)[C@H]4CC[C@]5(C)[C@@H](C6=CC(=O)OC6)CC[C@]5(O)[C@@H]4CC[C@]3(O)C2)O[C@H](C)[C@H]1O`, the Potency entry in [1], in test [2], in [3], in [4], in test [5] and in [6] was “inactive” each time. In addition, the outcome in test [18] was inactive. Moreover, the Potency in test [10] was 70.9 nM (active); in [12], 89.1 nM (active); in test [13], 355 nM (active); in test [14], 891 nM (active); in test [15], 199 nM (active); in [19], 224 nM (active). Further, the Potency in [7] is 1000 nM (active); in [8] it was 112 nM (active); in [16], 141 nM (active); in test [17], 31.6 nM (active). Moreover, in [11], the max response was 1.22%.

Source of the values: PubChem BioAssay (NCATS).
